Dicer inh – inhibitors of human Dicer processing of pre-microRNA; Q9UPY3; cat-ELCCA pre-miR-21 Dicer processing, chemiluminescence; stronger effect = higher value; z-score at 25 µM; hit rate 6% among 47,000; AID 1347074; in the data active = z-score above about 3, passing the limit was not always enough;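 also: plate controls were vehicle for no effect and no enzyme for full effect; higher signal means more uncleaved substrate so more Dicer inhibition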
Starred values were filed as active, the others as inactive. Many of the other results were omitted from the sample, so hits are more common in it than they were.

SMILES | Dicer inh
Fc1ccc(-c2cc3ncc4c(n3n2)-c2cc(Cl)ccc2OC4)cc1 | -1.2
CC(C)Cn1c(NCCN(C)C)nc2c1c(=O)[nH]c(=O)n2C | 4.3*
Cc1ccc(S(=O)(=O)Nc2n[nH]c(-c3ccc(C(C)(C)C)cc3)c2Br)cc1 | -6
c1coc(-c2nc3c4c5c(sc4ncn3n2)CCCCC5)c1 | 0.24
Cc1cc(NC(=O)CCCC(=O)O)no1 | 0.56
Nc1c(C(=O)c2ccc(Oc3ccccc3)cc2)oc2ccccc12 | 3.8*
Cc1ccc(S(=O)(=O)NNC(=O)c2[nH]c3ccc([N+](=O)[O-])cc3c2-c2ccccc2)cc1 | 6.7*
Cc1cc(C(=O)Nc2ccccc2)oc(=O)c1 | -2.2
COc1cc(C2C(C#N)=C(N)Oc3c2ccc2ccccc32)cc(Br)c1O (centres undefined) | 3.3*
C=CCSCC1Nc2cc(Cl)c(S(N)(=O)=O)cc2S(=O)(=O)N1 (centres undefined) | -0.04
O=C(Nc1ccc2oc(-c3cccc(F)c3)nc2c1)c1ccc([N+](=O)[O-])o1 | 0.94
Cc1ccc2nc(-c3cc4ccccc4o3)oc(=O)c2c1 | -0.92
OCC[n+]1c2ccccc2nc2ccc(N3CCOCC3)cc21 | 17
Cn1c(=O)c(/C=C/c2ccccc2)nc2ccccc21 | -0.3
O=C(Nc1ccc(F)c(Cl)c1)C1CC(=O)n2c(nc3ccccc32)N1 (centres undefined) | 0.52
CSC(SC)=C(C#N)S(=O)(=O)c1ccc(Cl)cc1 | 3.2*
CCOC(=O)C1=C(C)NC2=C(C(=O)CCC2)C1c1cc2c(cc1Cl)OCO2 (centres undefined) | 0.09
O=S(=O)(c1ccccc1)n1ccc(-c2ccc(C#Cc3ccccc3)s2)n1 | 2.2
CC1=NC(=O)CN1c1ccc(N)cc1 | 4*
CC1=C(C(=O)OCCc2ccccc2)C(c2cccnc2)C2=C(CC(c3ccccc3)CC2=O)N1 (centres undefined) | -2.1
COc1ccc(NC2CC(=O)N(c3cccc4ccccc34)C2=O)cc1 (centres undefined) | -0.63
Cc1nn2c(=O)c(NC(=O)c3ccc(F)cc3)cnc2s1 | -2.4
Cc1cc2c3c(c1)c(OCc1c(Cl)cccc1Cl)c(-c1ccccc1)c(=O)n3CCC2 | -0.64
CCOC(=O)c1sc(SC(C)C)c(C#N)c1-c1ccc(Cl)cc1 | 5*
Cc1ccc(C(=O)/C=C/Nc2ccc(Cl)cc2)cc1 | 1.3
SMILES | Dicer inh
CC(C)c1ccc(NCN2C(=O)CCC2=O)cc1 | 3.7*
CC(C)S(=O)(=O)C/C(N)=N/OCc1ccc(Cl)cc1 | -0.68
O=C1CC(Nc2ccc(N3CCOCC3)cc2)C(=O)N1c1ccc(F)cc1 (centres undefined) | -0.38
C=CCn1c(COc2ccc(C)cc2)nc2ccccc21 | -1.3
Cc1c(NS(=O)(=O)c2cn(C)cn2)c(=O)n(-c2ccccc2)n1C | 6*
CCCCCN1C(=O)c2cccc3cccc(c23)C1=O | -0.15
CSc1ccc2c(c1)C(N1CCN(C)CC1)Cc1ccccc1S2 (centres undefined) | 0.03
O=C1c2oc3ccccc3c(=O)c2C(c2cccc(O)c2)N1Cc1ccccc1Cl (centres undefined) | 1
CCOC(=O)c1c(NC(=O)c2nc3ncccn3n2)sc2c1CCCCC2 | -1.5
COc1cccc2c1OC(c1cccc(F)c1)N1N=C(c3ccccc3O)CC21 (centres undefined) | 7*
COc1ccc(OC)c(C(=O)c2oc3ccccc3c2NC(=O)CSc2ccccn2)c1 | 3.3*
COC(=O)c1cc(=O)c2ccc(OC)cc2o1 | 2
CC(C)(C)n1nc(C2CC2)c(Br)c1NC(=O)c1ccccc1Cl | -1.5
N#C/C(=N\Nc1cc(C(F)(F)F)cc(C(F)(F)F)c1)S(=O)(=O)c1cccs1 | 0.92
N#Cc1c(Cl)cccc1Oc1ccc(S(=O)(=O)N2CCC(O)CC2)cc1 | 2.8
Cc1ccc(C(NC(=O)C(C)C)c2ccc3cccnc3c2O)cc1 (centres undefined) | 13
N#C/C(=C\N(CCS(=O)(=O)c1ccc(Cl)cc1)Cc1cccs1)S(=O)(=O)c1ccc(Cl)cc1 | 0.68
COc1ccc2c(c1)c(=O)oc1cc3occ(-c4ccccc4)c3cc12 | 1
CCc1sc(NC2=NS(=O)(=O)c3ccccc32)nc1-c1ccccc1 | -0.27
O=C1CCc2cc(C3=CSC4=NCCN34)ccc2N1 | -0.61
N/C(=N\OC(=O)c1ncc(C(F)(F)F)cc1Cl)c1ccc(C(F)(F)F)cn1 | -0.9
COC(=O)c1c(OC)ccc(NC(=O)NC(=O)c2c(OC)c(Br)cc([N+](=O)[O-])c2OC)c1OC | -0.69
Cn1ccnc1SCC(=O)c1ccc(Cl)cc1 | 0.03
C/C=C(\C)C(=O)NC(=S)NNC(=O)c1c(-c2ccccc2)noc1C | -0.79
O=C(CSc1n[nH]c(=O)n1Cc1ccco1)c1ccc2c(c1)OCCO2 | -0.74
SMILES | Dicer inh
Cc1nnc(SCC(=O)Nc2nccs2)s1 | 0.3
Fc1ccc(Oc2cc(C(F)(F)F)nc3ccc(Br)cc23)cc1 | -0.88
COC(=O)Cc1c(C)ncnc1OCC(=O)Nc1ccc(F)cc1 | 0.45
CCOC(=O)N1CCN(C(=O)COc2ccc(Cl)cc2Br)CC1 | 0.24
CC(C)(C)NC(=O)N1CCN(c2nc(-c3ccccc3)ns2)CC1 | 0.23
Cc1csc(NC(=O)Nc2cc(C(F)(F)F)cc(C(F)(F)F)c2)c1 | 0.16
O=C(NOC(=O)c1ccccc1)c1ccccc1 | -0.5

Compound activity from PubChem.
